Measured values taken from PubChem BioAssay.

Legend:
[1] = tested on: Human papillomavirus type 1a protein E7 (residues 44-93); assay: HPV1a E7 fragment binders on microarrays, primary screen, biochemical, small-molecule microarray, residues 44-93, 635 nm fluorescence (AID 1108); conditions: small-molecule microarray binding, fluorescence 635 nm; higher = more signal;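 note: E7 fragment applied at 1 µg/mL in TBST for 1 h at 4 C; score combines spot fluorescence with its signal to noise ratio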
[2] = modulators of HCV replicon luciferase signal, primary screen, HCV replication inhibitor project, Huh7 cells, luciferase reporter (AID 1109); conditions: 48 h, higher = more signal;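 note: huh7 hepatoma cells harbouring a luciferase neomycin HCV replicon reporter; luciferase luminescence as measure of HCV replicon replication; test concentration not given here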
[3] = molecular target: Left-right determination factor 2 (Homo sapiens) (UniProt O00292); assay: LEFTY2 binders on small-molecule microarrays, primary screen, biochemical, small-molecule microarray, 635 nm fluorescence scan (AID 1110); conditions: LEFTY2 binding, higher = more signal
[4] = molecular target: Calmodulin-1 (Homo sapiens) (UniProt P0DP23); assay: CALM1 binders on microarrays, EGTA buffer, profiling panel, biochemical, small-molecule microarray, Cy5-labelled CALM1 (AID 1111); conditions: Cy5-CALM1 binding fluorescence, higher = more signal;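 note: labelled calmodulin applied in Tris saline Tween buffer holding calcium plus EGTA and DTT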
[5] = molecular target: Calmodulin-1 (Homo sapiens) (UniProt P0DP23); assay: calcium-bound CALM1 binders on microarrays, profiling panel, artefact control for SMM control-protein annotation, biochemical, small-molecule microarray, Cy5-labelled CALM1, plus calcium (AID 1112); conditions: Cy5-CALM1 binding fluorescence, higher = more signal;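 note: score merges spot fluorescence with signal to noise from triplicate slides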
[6] = small-molecule microarray binders of probe aWnt5a, primary screen, biochemical, biotinylated probe, 635/667 nm fluorescence (AID 1113); conditions: higher = more signal;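 note: score merges 667 nm fluorescence intensity with signal-to-noise per printed feature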
[7] = small-molecule microarray binders of probe aShh, primary screen, biochemical, biotinylated probe, 635/667 nm fluorescence (AID 1114); conditions: higher = more signal;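 note: probe is biotin-labelled aShh protein from a stem cell growth factor screen; measures binding of labelled protein to compounds printed on the slide; score merges feature fluorescence at 667 nm with signal-to-noise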
[8] = small-molecule microarray binders of probe aNog, primary screen, biochemical, biotinylated probe, 635/667 nm fluorescence (AID 1115); conditions: higher = more signal;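 note: probe is biotinylated aNog protein used at 0.15 µg/mL for 1 h at 4 C; z-score combines 667 nm fluorescence of each spot with its signal to noise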
[9] = molecular target: Torsin-1A-interacting protein 1 (Homo sapiens) (UniProt Q5JTV8); assay: LAP1 binders from COS7 cell lysate, primary screen, small-molecule microarray, 635/667 nm fluorescence (AID 1116); conditions: COS7-hLAP1 lysate binding, 635 nm fluorescence, higher = more signal
[10] = molecular target: Alpha-bungarotoxin (Bungarus multicinctus) (UniProt P60615); assay: alpha-bungarotoxin binders on microarray, profiling panel, artefact control for SMM control protein annotation, biochemical, small-molecule microarray, Alexa647 label, 635/667 nm fluorescence (AID 1117); conditions: alpha-BTX-A647 binding fluorescence, higher = more signal
Chain of Alpha-bungarotoxin (Bungarus multicinctus) (P60615 whole entry, looked up): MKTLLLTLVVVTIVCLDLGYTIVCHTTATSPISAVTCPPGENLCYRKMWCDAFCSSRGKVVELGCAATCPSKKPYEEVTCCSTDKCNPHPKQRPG

Chain of Left-right determination factor 2 (Homo sapiens) (O00292 whole entry, looked up): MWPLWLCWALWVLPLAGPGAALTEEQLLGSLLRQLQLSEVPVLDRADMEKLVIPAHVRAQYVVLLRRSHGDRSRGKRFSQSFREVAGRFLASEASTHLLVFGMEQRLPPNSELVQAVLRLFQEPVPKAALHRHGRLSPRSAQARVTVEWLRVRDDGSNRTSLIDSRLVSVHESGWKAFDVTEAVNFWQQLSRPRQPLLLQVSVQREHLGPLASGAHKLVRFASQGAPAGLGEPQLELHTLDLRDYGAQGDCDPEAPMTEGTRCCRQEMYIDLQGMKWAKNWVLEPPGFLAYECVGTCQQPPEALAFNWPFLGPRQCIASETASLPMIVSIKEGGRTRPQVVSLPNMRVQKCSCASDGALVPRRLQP
Chain of Torsin-1A-interacting protein 1 (Homo sapiens) (Q5JTV8 whole entry, looked up): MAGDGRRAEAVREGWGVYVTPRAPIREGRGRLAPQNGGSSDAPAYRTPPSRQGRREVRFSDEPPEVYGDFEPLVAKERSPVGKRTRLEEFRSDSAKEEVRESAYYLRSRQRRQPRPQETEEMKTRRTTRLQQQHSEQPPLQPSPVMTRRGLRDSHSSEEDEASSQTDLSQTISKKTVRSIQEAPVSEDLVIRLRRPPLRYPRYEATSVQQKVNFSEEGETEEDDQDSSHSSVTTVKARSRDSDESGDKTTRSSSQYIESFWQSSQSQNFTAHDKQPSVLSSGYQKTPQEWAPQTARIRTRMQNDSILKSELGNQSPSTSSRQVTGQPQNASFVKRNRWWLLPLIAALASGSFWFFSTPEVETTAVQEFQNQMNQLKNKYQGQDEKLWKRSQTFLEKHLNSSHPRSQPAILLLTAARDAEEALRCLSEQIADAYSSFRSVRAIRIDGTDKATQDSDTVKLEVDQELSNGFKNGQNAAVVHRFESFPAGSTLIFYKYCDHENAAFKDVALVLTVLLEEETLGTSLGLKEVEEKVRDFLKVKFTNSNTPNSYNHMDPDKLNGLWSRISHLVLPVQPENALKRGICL

| SMILES | composite z-score [1] | z-score [2] | composite z-score [3] | composite z-score [4] | composite z-score [5] | composite z-score [6] | composite z-score [7] | composite z-score [8] | composite z-score [9] | composite z-score [10] |
| --- | --- | --- | --- | --- | --- | --- | --- | --- | --- | --- |
| CCOC(=O)C[C@H]1[C@H](OC(=O)c2ccc(C(=O)c3ccccc3)cc2)[C@@H](NC(=O)C2CCCCC2)c2cc(OCCCO)ccc2N1C(=O)c1ccc2ccccc2n1 | 1.3 | 0.0574 | 0.752 | 0.711 | -0.102 | 0.0552 | -0.243 | -0.244 | 0.805 | 0.673 |
| CC1=C2[C@@H](CCc3ccccc3)OB(O)C[C@@H]2[C@@H]2C(=O)N(C)C(=O)[C@@H]2C1 | 0.135 | -0.779 | 0.173 | 0.0309 | -0.338 | -0.0519 | 0.0469 | -0.137 | 0.284 | 0.769 |
| N[C@@H](Cc1ccccc1)C(=O)NCc1cn(Cc2ccccc2)nn1 | -0.132 | 0.0943 | 0.167 | -0.761 | -0.232 | -0.119 | -0.0904 | -0.245 | 0.775 | 1.11 |
| COCCCNC(=O)[C@@H]1c2ccccc2C(=O)N(C(C)C)[C@H]1c1ccc(CO)cc1 | -1.72 | -0.183 | 0.0506 | 0.355 | 0.254 | -0.0828 | -0.221 | -0.1 | 0.846 | 0.886 |
| CC(C)NC(=O)[C@@]1(c2ccc([N+](=O)[O-])cc2)CC(=O)N(C2CCCCC2)[C@@H]1c1ccc(CO)cc1 | 1.46 | -0.778 | -0.016 | -0.0034 | -0.0027 | 0.0115 | -0.553 | 0.275 | 2.08 | 0.621 |
| [N-]=[N+]=Nc1ccccc1C[C@@]1(C(=O)NCCN2CCOCC2)N=C(c2ccc(OCCCO)cc2)O[C@@H]1c1ccccc1N=[N+]=[N-] | -0.241 | -2.99 | 0.0057 | 1.94 | 0.455 | 0.0543 | 0.411 | -0.406 | 1.08 | 1.74 |
| NCCCCCNC(=O)[C@@H]1C[C@@H]2C(=O)N[C@@H](CCCCN)C(=O)N2[C@@H]1c1ccc(O)cc1 | 1.37 | -1.48 | 1.15 | 1.44 | 0.325 | -0.0286 | 0.246 | -0.103 | 1.51 | 1.2 |
| CCCCC(CC)C(O)C1C=CC2C(=O)N(c3ccccc3)C(=O)C2N1Nc1ccc(C#N)cc1 (stereo not given) | 1.44 | -0.67 | 0.111 | 1.35 | 0.467 | 0.267 | 0.348 | 1.97 | 0.336 | 1.45 |
| CN(C)CCCCCCNC(=O)[C@@H]1C[C@@H]2C(=O)N3CCC[C@H]3C(=O)N2[C@@H]1c1cccc(OCCO)c1 | 0.35 | 0.857 | 0.944 | -0.215 | -1.74 | 0.0566 | 0.176 | 0.822 | 2.07 | 1.79 |
| OCCCC1=CC(c2ccc(CN3CCCC3)cc2)N(Cc2cc3c(cc2Br)OCO3)CC1 (stereo not given) | -0.377 | -3.23 | 0.477 | -0.464 | -0.811 | -0.0735 | 0.0611 | 0.162 | 1.17 | 0.396 |
| CO[C@H]1O[C@H](CO)[C@@H](OC(=O)Nc2ccc3c(c2)OCO3)[C@H](OC(=O)Nc2ccc3c(c2)OCO3)[C@@H]1OC(=O)Nc1ccc2c(c1)OCO2 | 1.49 | 0.158 | 0.472 | 1.88 | -0.745 | 0.0618 | 0.313 | 0.909 | 1.25 | 1.7 |
| CC#CCO[Si](C#Cc1ccccc1)(C(C)C)C(C)C | -2.07 | 0.046 | -0.0764 | -0.0874 | 0.877 | -0.224 | -0.0769 | -0.281 | -0.785 | -1.53 |
| COCC(=C=CC[C@H](O)c1ccc(CO)o1)CCO | 0.76 | -0.793 | 0.173 | -0.0876 | -0.249 | 0.0108 | -0.0119 | 0.502 | -0.0673 | 0.818 |
| COC(=O)[C@@]1(Cc2ccccc2)[C@H]2c3cc(C(=O)N(C)C)n(Cc4ccc(C)o4)c3C[C@H]2CN1C(=O)c1ccccc1 | 0.946 | -2.49 | 0.0319 | 1.69 | 1.26 | 0.69 | 1.95 | 0.728 | 1.29 | 0.76 |
| COC(=O)[C@@]1(Cc2ccc(OC)cc2)[C@H]2c3cc(C(=O)N4CCCC4)n(CCc4c[nH]c5ccc(OC)cc45)c3C[C@H]2CN1C(=O)c1ccccc1 | 0.113 | -1.93 | 0.221 | 2.28 | 1.46 | 0.155 | 0.504 | 1.54 | 2.19 | 1.38 |
| COc1ccc([Si](C)(C)[C@@H]2[C@@H](CC(=O)N3CCC[C@H]3CO)O[C@]3(C(=O)N(Cc4cccc(N5C(=O)COc6ccccc65)c4)c4ccccc43)[C@H]2C)cc1 | 1.35 | -4.2 | 0.486 | 1.49 | 0.343 | 0.0215 | 0.131 | -0.368 | 1.41 | 0.678 |
| C=CCOC(=O)[C@@H]1[C@H]2C(=O)O[C@H](c3ccccc3)[C@H](c3ccccc3)N2[C@H](c2ccc(OCCOC(=O)[C@@H]3C[C@@H]4C(=O)N[C@@H](CCCC[N+](C)(C)C)C(=O)N4[C@@H]3c3ccc(O)cc3)cc2)[C@@]12C(=O)Nc1ccc(I)cc12 | 1.41 | -0.282 | 0.459 | -0.14 | -0.521 | -0.112 | 0.614 | 0.559 | 1.36 | 0.923 |
| O=C1C2C=CC(C(O)C3CC=CCC3)N(Nc3ccccc3)C2C(=O)N1c1ccccc1 (stereo not given) | 1.44 | -0.463 | 0.0066 | 1.08 | -0.0425 | -0.098 | 0.128 | 0.821 | 0.946 | 1.78 |
| COC(=O)C1=CC(CCCO)=CC(c2ccc(CN3CCCC3)cc2)N(Cc2cccc(OC(F)(F)F)c2)C=C1C(=O)OC (stereo not given) | 1.38 | -1.18 | 0.0706 | 2.08 | 0.695 | -0.172 | -0.0953 | 0.947 | 2.1 | 1.89 |
| CC(=O)NCCCC[C@@H]1NC(=O)[C@@H]2C[C@H](C(=O)NCCCCCN)[C@H](c3ccc(O)cc3)N2C1=O | 1.32 | -0.663 | 1.31 | 0.331 | 0.711 | 0.258 | -0.0794 | -0.158 | 1.31 | 0.766 |
| COC(=O)[C@@]1(Cc2ccc(F)cc2)[C@H]2c3cc(C(=O)N(C)C)n(Cc4ccc(OC(F)(F)F)cc4)c3C[C@H]2CN1C(=O)c1ccccc1 | 0.841 | 0.167 | 0.242 | 0.11 | -0.191 | -0.0758 | 0.442 | 0.0924 | -0.147 | 0.414 |
| CC(C)=C1C(=O)C(c2ccccc2)=C2CN3C(=O)N(CCc4ccccc4)C(=O)[C@]3(Cc3ccc(C(F)(F)F)cc3)[C@H]21 | -0.396 | -0.508 | -0.906 | 1.66 | 0.953 | 0.0044 | 0.275 | -0.781 | 0.759 | 0.716 |
| C=CCN1C(=O)[C@]2(CCC(=O)OC(C)(C)C)N=C(c3ccc(OCCCO)cc3)O[C@@H]2c2ccccc21 | 0.841 | -2.91 | 0.272 | 1.23 | -0.0414 | -0.0441 | 0.131 | -0.292 | 0.423 | 1.38 |
| COc1cccc(C)c1NC(=O)O[C@H]1[C@H](OC(=O)Nc2ccccc2-c2ccccc2)[C@H](OC(=O)Nc2ccccc2-c2ccccc2)[C@@H](OC)O[C@@H]1CO | 1.41 | -2.36 | 0.679 | 1.72 | 0.11 | 0.0304 | -0.0192 | -0.518 | 1.26 | 0.688 |
